Test results from PubChem BioAssay AID687014 (The Scripps Research Institute Molecular Screening Center, 2013).
Among all 370,000 compounds or so, about 6,800 (1.8%) were called active. This excerpt belongs to a sample that is enriched for actives. Values without a mark were called inactive.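 Rule for the calls: active = activation above a cutoff set at the mean of all screened compounds plus 3 SD (cut at about 10% in these data); inactive = the rest.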

Each compound was assayed on Nuclear hormone receptor DAF-12 (Heterodera glycines), GAL4 fusion (assay: hgDAF-12 GAL4 fusion reporter activation – cell-based, luminescence, HEK293, UAS-luciferase, primary screen (AID 687014;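 note: 0% = DMSO wells and 100% = sodium butyrate wells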)). Conditions: HEK293 GAL4-hgDAF12 UAS-luciferase reporter, agonist luminescence; at 6.8 µM; stronger effect = higher value.

Q: Which activation does the source give for c1ccc2sc(C3CCCNC3)nc2c1 (stereo not given) here?
A: The activation was 11.6% (active).

Q: How did the activation turn out when Cc1cc(C)c2c(c1)NP(=S)(c1ccccc1)N2 (stereo not given) was run?
A: The activation was 13.1% (active).

Q: With Cc1ccccc1CCC[C@@H](CC1CCCCC1)CN(C)C(=O)Oc1ccccc1 as the compound, how does the activation read?
A: Its activation is 0.88%.

Q: How did the activation turn out when NC(=O)Nc1cccc(C(F)(F)F)c1 was run?
A: The activation was 1.53%.

Q: Which activation does the source give for O=C(Nc1cccc(OC(=O)N2CCCCC2)c1)N1CCOCC1 here?
A: Its activation is -0.57%.

Q: CO[C@H]([C@H](C)/C=C/N(C)C=O)[C@@H](C)C(=O)CC[C@H](C)[C@H](O)[C@H](C)[C@H]1OC(=O)/C=C/C(C)=C/[C@H](O)[C@H](OC)C[C@@H]2C=CC[C@@H](C[C@H](OC)[C@@]3(CO3)[C@@H](OC)C[C@@H](OC)[C@@H]1C)O2 was tested. Which activation did it give?
A: Its activation is -9.43%.

Q: How did the activation turn out when O=C(N/N=C/c1c(O)n(C2CC2)c(=S)[nH]c1=O)c1ccccc1Cl was run?
A: The activation was 2.67%.

Q: With O=c1[nH]c(=O)n(CCc2ccccc2)c(O)c1/C=N/N1CCOCC1 as the compound, how does the activation read?
A: The activation was 0.56%.

Q: For COc1ccc2c(c1)NP(=S)(c1ccccc1)N2 (stereo not given), which activation is on record?
A: The activation was 23.2% (active).

Q: Which activation does the source give for Cc1cc(N2CCNC[C@@H]2C)ccc1N1CC[C@H](O)C1 here?
A: The activation was 0.8%.

Q: How did the activation turn out when O=S(=O)(c1ccccc1)N1CCC2CCNC2C1 (stereo not given) was run?
A: The activation was 1.08%.

Q: Which activation does the source give for COc1ccc2c(c1)[C@@]13CCCCC1[C@@H](C2)NCC3 (stereo not given in full) here?
A: Its activation is 4.73%.

Q: O=c1[nH]c(=O)n(Cc2ccccc2)c(O)c1/C=N/Nc1c(F)c(F)c(F)c(F)c1F was tested. Which activation did it give?
A: The activation was -0.57%.

Q: Which activation does the source give for COc1cc(OC)cc(C(=O)NCCN2CCC3(CC2)C(=O)NCN3c2ccccc2)c1 here?
A: Its activation is -1.03%.

Q: For O=C(N/N=C/c1c(O)n(Cc2ccccc2)c(=O)[nH]c1=O)c1ccccc1, which activation is on record?
A: Its activation is 16% (active).

Q: For CN(C)CC1CCCCC1=O (stereo not given), which activation is on record?
A: Its activation is 1.62%.

Q: With COc1cc(C(c2c(O)c3ccccc3oc2=O)c2c(C)n(C)n(-c3ccccc3)c2=O)ccc1O (stereo not given) as the compound, how does the activation read?
A: Its activation is 2.01%.

Q: Which activation does the source give for O=C(N/N=C/c1c(O)n(C2CC2)c(=S)[nH]c1=O)c1ccccc1 here?
A: Its activation is 11.8% (active).

Q: CC(C)(C)c1ccc(OC(=O)N2CCCCC2)cc1 was tested. Which activation did it give?
A: Its activation is 14.4% (active).

Q: O=c1[nH]c(=S)n(C2CC2)c(O)c1/C=N/N1CCOCC1 was tested. Which activation did it give?
A: The activation was -1.58%.

Q: How did the activation turn out when Clc1ccc([C@@H]2CC3CCC2N3)cn1 (stereo not given in full) was run?
A: Its activation is 1.87%.

Q: With CCC(C)NC1(c2ccccc2)CCCCC1 (stereo not given) as the compound, how does the activation read?
A: The activation was 1.32%.

Q: With CCCC[N+]1(C)C2CC(OC(=O)C(CO)c3ccccc3)CC1C1OC12 (stereo not given) as the compound, how does the activation read?
A: Its activation is -2.54%.

Q: CCN(CC)C(=O)[C@@H]1C=C2c3cccc4[nH]c(Br)c(c34)C[C@H]2N(C)C1 was tested. Which activation did it give?
A: Its activation is -1.1%.

Q: Which activation does the source give for CC[N+](CC)(CC)CCCCCCCCCC[N+](CC)(CC)CC here?
A: Its activation is 0.44%.

Q: For Brc1ccc2c(c1)CNCc1cnnn1-2, which activation is on record?
A: Its activation is 0.9%.

Q: With CN1CCN(C(=O)COc2ccc(C(C)(C)C)cc2Br)CC1 as the compound, how does the activation read?
A: Its activation is 1.63%.

Q: Which activation does the source give for COP(=O)(Sc1ccccc1)C(Cc1ccccc1)NC(=O)OCc1ccccc1 (stereo not given) here?
A: Its activation is 1.8%.

Q: Which activation does the source give for c1ccc2sc(N3CCNCC3)nc2c1 here?
A: Its activation is 5.89%.

Q: How did the activation turn out when CS(=O)(=O)N1CCC2CCNC2C1 (stereo not given) was run?
A: Its activation is -2.06%.
